The supplement of paper PMC10338343
± gives the standard deviation.

system: MILI (PIWIL2) piRISC loaded with L1MC piRNA (26 nt); assay: pre-steady-state target cleavage rate (min^-1); guide: L1MC piRNA 5'p-UAACUAAAUACUAUGCAAGCUGUAGG; MIWI and MILI are mouse PIWI proteins and EfPiwi is from a freshwater sponge; tags in brackets are library labels; higher = faster piRNA-guided slicing of the target; details: auxiliary factor: none (no GTSF1)
In short: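 The pre-steady-state cleavage rate was calculated from a burst-and-steady-state fit. Data came from Cleave-'n-Seq, in which […] transcribed, DNA-blocked target RNA library was mixed with 1 nM active affinity-purified piRISC carrying one synthetic guide, with or without 500 nM GTSF1 partner protein, in HEPES–potassium acetate buffer at 33 °C for 0–8 or 0–960 min. Uncleaved targets were sequenced and normalised to depth and to weakly complementary targets, three trials were pooled, and k3 was capped at 0.0001 min^-1.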
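Also: 1 nM active piRISC with 0.1 nM target library at 33 °C single turnover.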

Sequence	pre-steady-state target cleavage rate
UCCUGGAUGUCGUUGCAUAGUAUUUCAGUUA	0.00397 ± 0.0033
UCCUGGAUGUGCUUGGAUAGUAAUUAGUUA	0.00472 ± 0.0026
UCCUGGAUGACCUUGCAUAGUAUAUAGUUA	0.00397 ± 0.0031
UCCUGGAUGAGGUUGCAUAGUAUUUAGUAA	0.004 ± 0.0027
UCCUGGAACAGCUACCAUAGUAUUUAGUAA	0.00298 ± 0.0029
UCCUGGAUGAGCUUGCAUAGUUUUUUGUUA	0.00346 ± 0.003
UCCUCGAACAGCUUGCAUAGUAUUUAGUUA	0.00922 ± 0.0026
UCCUGCUACAGCUAGCAAAGUAUUUAGUUA	0.00463 ± 0.0024
UCCUGCUACAGCUUGCAUUGAAUUUAGUUA	0.00353 ± 0.0025
UCCUGCUACUCGUUGCAUAGUAUUUAGUAA	0.00373 ± 0.0021
UCCUGGAACAGUCUUGCAUAGUAUUUAGUUA	0.00993 ± 0.0026
UCCUCCUAGAGCUUGCAAAGUAUUUAGUUA	0.00516 ± 0.002
UCCUGGUACAGCUUCGUUAGUAUUUAGUAA	0.00388 ± 0.0027
UCCUGGAUCAGCUUGCAAAGUAUUUUGUUA	0.00456 ± 0.0025
UCCUGGAACAGCUUGCAUAGUAGUUUAGUUA	0.00337 ± 0.0031
UCCUGGAUGAGCAUGGAUAGUAUUUAGUUA	0.0105 ± 0.0024
UCCUGGUACAGCUUCCUUAGUAUUUAGUUA	0.00854 ± 0.0031
UCCUGGAUGUGCAUGCAUAGUAUUUAGUUA	0.0095 ± 0.0025
UCCUGGAACAGCUUGCAUAGAUAUUUAGUUA	0.00387 ± 0.0025
UCCUGGAACAGCUUGGAAAGUAUUUAGUUA	0.00969 ± 0.0023
UCCUGGUACAGCAAGCAUAGUAUUUAGUAA	0.00526 ± 0.0023
UCCUGGAUCUGCUUGCAUUGUAUUUAGUUA	0.00477 ± 0.0023
UCCUGGAUGUGCUUGCAAUGUAUUUAGUAA	0.00545 ± 0.0027
UCCUGGAUGAGCUUGCAUUGUAAUUAGUUA	0.0035 ± 0.0031
